Laboratory results published in the antibiotic and cytotoxicity screens of Wong et al. (2023).
In all, about 39,000 compounds went through this assay and about 3,300 (8.5%) were called active. Shown is part of a subset that was picked to be rich in actives.

test system: HepG2; experiment: cytotoxicity call (relative viability < 0.9); details: 10 µM

SMILES | cytotoxicity call
CN[C@H]1CN(c2ccc3c(=O)c(C(=O)O)cn(-c4nccs4)c3n2)C[C@@H]1OC | inactive
Oc1c(Cl)cc(Cl)c2cccnc12 | active
COc1ccc2c3c([nH]c2c1)[C@H](CO)N(C[C@]13CCN(CC1)CC1CCCC1)S(=O)(=O)c1cn(cn1)C | inactive
COc1ccc(NC(=O)N(C)C[C@@H]2OCCCC[C@@H](C)Oc3ccc(NS(=O)(=O)c4ccc(F)cc4)cc3C(=O)N([C@H](C)CO)C[C@H]2C)cc1 | inactive
C[C@H](CO)N1C[C@H](C)[C@@H](CN(C)C(=O)C2CCCCC2)OCCCC[C@H](C)Oc2ccc(NC(=O)Nc3ccccc3)cc2C1=O | inactive
COc1ccc(CN(C)C[C@@H]2OCCCC[C@H](C)Oc3ccc(NC(=O)CCC(F)(F)F)cc3C(=O)N([C@H](C)CO)C[C@@H]2C)cc1 | inactive
C[C@H]1CN([C@@H](C)CO)C(=O)c2cc(NC(=O)Nc3cccc4ccccc34)ccc2O[C@@H]1CN(C)CC1CCCCC1 | inactive
NCCCC[C@H](N)C(=O)O | inactive
Cc1noc(C)c1NC(=O)Nc1ccc2c(c1)C(=O)N([C@@H](C)CO)C[C@H](C)[C@H](CN(C)Cc1ccncc1)OCCCC[C@H](C)O2 | inactive
C[C@H](CO)N1C[C@H](C)[C@H](CN(C)C(=O)Nc2cccc3ccccc23)OCCCC[C@H](C)Oc2ccc(NS(=O)(=O)c3cccs3)cc2C1=O | inactive
C[C@H]1CN([C@@H](C)CO)C(=O)Cc2cc(NC(=O)Cc3ccccc3)ccc2O[C@@H]1CN(C)S(C)(=O)=O | inactive
COCC(=O)Nc1ccc2c(c1)C(=O)N(C)C[C@H](OC)[C@H](C)CN(C(=O)Cc1cccnc1)[C@@H](C)CO2 | inactive
COc1ccc(CN(C)C[C@H]2OCCCC[C@@H](C)Oc3ccc(NC(=O)c4ccncc4)cc3C(=O)N([C@@H](C)CO)C[C@@H]2C)cc1 | inactive
C[C@@H]1CN([C@@H](C)CO)C(=O)CCCn2cc(nn2)CO[C@H]1CN(C)C(=O)Nc1ccnc(N2CCOCC2)c1 | inactive
COc1ccc(S(=O)(=O)Nc2ccc3c(c2)CC(=O)N([C@H](C)CO)C[C@H](C)[C@H](CN(C)S(=O)(=O)c2cn(C)cn2)O3)cc1 | inactive
COc1ccc(NC(=O)Nc2ccc3c(c2)C(=O)N([C@@H](C)CO)C[C@H](C)[C@@H](CN(C)C(=O)Nc2cccc4ccccc24)O3)cc1 | inactive
CN1CCN(C(=O)C[C@H]2C[C@H]3c4cc(NS(=O)(=O)c5ccc(F)cc5)ccc4O[C@H]3[C@@H](CO)O2)CC1 | inactive
CCN1CCCC1CNC(=O)c1cc(S(=O)(=O)CC)c(N)cc1OC (centres undefined) | active
N[C@H]1CC[C@H](CCn2cc(C3CCCCC3)nn2)O[C@@H]1CO | inactive

SMILES | cytotoxicity call
C[C@@H]1CN([C@@H](C)CO)C(=O)c2c(c3ccccc3n2C)-c2ccccc2CO[C@H]1CN(C)Cc1ccc2c(c1)OCCN2C | active
CCCN1C[C@@H](C)[C@@H](OC)CN(C)C(=O)c2cc(NS(=O)(=O)c3cn(C)cn3)ccc2OC[C@H]1C | inactive
C[C@@H]1CCCCO[C@H](CN(C)S(=O)(=O)c2ccc(Cl)cc2)[C@H](C)CN([C@H](C)CO)C(=O)c2cc(NC(=O)CCC(F)(F)F)ccc2O1 | active
COc1cc(CN2CCC(C(=O)N[C@@H](c3ccc(-c4ccccc4)cc3)c3cnccn3)CC2)cc(OC)c1 | active
COc1ccc(S(=O)(=O)Nc2cccc3c2O[C@@H](CN(C)C(=O)Nc2cccc4ccccc24)[C@H](C)CN([C@H](C)CO)C3=O)cc1 | inactive
CN1C(=O)Cc2cc(NS(C)(=O)=O)ccc21 | inactive
C[C@@H]1CN([C@H](C)CO)C(=O)c2cccc(NS(=O)(=O)c3ccc(Cl)cc3)c2O[C@@H]1CN(C)Cc1ccc(C(F)(F)F)cc1 | inactive
COc1ccc(CN(C)C[C@H]2OCCCC[C@@H](C)Oc3ccc(NC(=O)Nc4ccc5c(c4)OCO5)cc3C(=O)N([C@H](C)CO)C[C@H]2C)cc1 | active
C[C@@H]1CN([C@@H](C)CO)C(=O)c2cccc(NC(=O)CCCCCC(=O)Nc3ccccc3N)c2O[C@@H]1CN(C)CC1CCCCC1 | active
Cc1ccc(S(=O)(=O)N(C)C[C@@H]2Oc3ccc(NC(=O)NC(C)C)cc3CC(=O)N([C@@H](C)CO)C[C@H]2C)cc1 | inactive
C[C@@H]1CCCCO[C@H](CN(C)Cc2ccccc2)[C@@H](C)CN([C@H](C)CO)C(=O)c2cc(NC(=O)NC3CCCCC3)ccc2O1 | inactive
Cc1ccc(S(=O)(=O)N2C[C@@H](O)COC[C@@H]3O[C@H](CC(=O)NCCCN(C)C)CC[C@H]32)cc1 | inactive
COCCN1CCC(N(Cc2ccc(-c3ccc(C(F)(F)F)cc3)cc2)C(=O)Cn2c(SCc3cccc(F)c3F)cc(=O)c3ccccc32)CC1 | active
CCCN(C)C[C@H]1OCCCC[C@@H](C)Oc2ccc(NS(=O)(=O)c3ccc(Cl)cc3)cc2C(=O)N([C@@H](C)CO)C[C@H]1C | active
C[C@H](CO)N1C[C@H](C)[C@@H](CN(C)C(=O)Nc2ccc(F)cc2)OCCCC[C@H](C)Oc2ccc(NC(=O)CCC(F)(F)F)cc2C1=O | inactive
C[C@H](CO)N1C[C@H](C)[C@H](CN(C)S(=O)(=O)c2cccs2)Oc2ncc(C#Cc3ccccc3)cc2C1=O | inactive
C[C@H]1CN([C@@H](C)CO)C(=O)c2cc(C#CC(C)(C)O)cnc2O[C@@H]1CN(C)C(=O)CN(C)C | inactive
C[C@H]1CCCCO[C@H](CN(C)S(=O)(=O)c2ccccc2)[C@@H](C)CN([C@@H](C)CO)C(=O)c2cc(NC(=O)Nc3ccc(C(F)(F)F)cc3)ccc2O1 | active
